HSF1 inhib – HSF1 inhibition | NIH3T3-HGL HSE-luciferase, MG132-induced, luminescence 8 h; active compounds read low | activity change, negative = inhibition, % at 7.5 µM (by protocol) | actives 0.77% (n = 300,000) | AID 2098;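 active means more than half of replicate wells show activity change below -50%, luminescence cut by over half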;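 further: luciferase reports HSF-1 transcriptional activity via heat shock element; 0% = median of DMSO wells and -100% = zero luminescence signal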
GAA850 FXN act – frataxin GAA850 promoter activation; actives 0.56% (n = 360,000); AID 540364; HEK293 lucGAA850 FXN promoter luciferase reporter, 24 h; percent of 10 µM SAHA response; activation, % at 6 µM;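 active means activation above the average of all compounds screened plus 3 SD, cutoff fixed separately per campaign, cut at about 7.5% in these data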;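 further: 0% = DMSO wells and 100% = 10 µM SAHA wells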
PG9 binder – small molecules binding HIV-1 gp120 antibody PG9; TR-FRET gp120-PG9 antibody binding; inhibition, % at 6.7 µM; actives 0.43% (n = 360,000); AID 624416; in the data active means inhibition above about 8.5%
AI-2 QS mod – modulates the Vibrio harveyi AI-2 quorum sensing system; Vibrio harveyi JMH597 AI-2 luminescence/OD600 ratio, 9 h; active compounds read low; strain lacks LuxN and CqsS sensors; 0 = neutral-control median; actives 0.4% (n = 300,000); activity change, % at 7.5 µM; in the data active means activity change below about -75%, passing the limit was not always enough;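 further: luminescence divided by OD600 gain over 9 h not by final OD600 alone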
HSP90 inh – HSP90 refolding inhibition in rabbit reticulocyte lysate. luciferase refolding luminescence, 3 h. inhibition, % at 5.6 µM. actives 0.91% (n = 290,000). AID 1789;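 active means inhibition above the screen-wide mean plus 3 SD, computed separately per campaign, cut at about 16% in these data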;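 further: 0% = DMSO wells and 100% = 60 µM geldanamycin wells; inhibitors lower the luminescence because luciferase stays unfolded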
SMARCA2 act – SMARCA2 function activation, primary screen; MG213 cells, MMTV-luciferase reporter, dexamethasone, overnight; activation, % at 9.1 µM; actives 1% (n = 370,000); AID 652017; in the data active means activation above about 7.8%;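 further: 0% = vehicle wells and 100% = reference activator wells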
Numbers without * were called inactive; . = no result shown. In the library only some 3.4% were active in any assay of this set; here they are far more common.

SMILES	HSF1 inhib	GAA850 FXN act	PG9 binder	AI-2 QS mod	HSP90 inh	SMARCA2 act
CN(C)S(=O)(=O)Nc1ccc(Oc2ccccc2)cc1	-7.5	0.3	1.1	-92.9*	-1.5	-2.5
C[C@@H]1ON(C)[C@H]2C[C@H]3c4cc(-c5ccc6c(c5)OCO6)ccc4CCN3C[C@@H]12	.	.	-3.0	.	.	-3.9
CC1CN(C(=O)Nc2ccc3c(c2)OCCO3)CC(C)O1 (stereo unspecified)	-57.9*	1.1	-2.1	12.0	-3.7	-3.2
O=C(Nc1ccc2c(c1)OCCO2)N1CCN(c2ccc(F)cc2)CC1	-58.2*	0.2	0.5	6.7	3.4	-5.3
CNC(=S)N(CCc1c(C)[nH]c2ccc(F)cc12)Cc1cccnc1	-85.8*	3.3	-0.2	11.4	-0.4	-2.6
COc1ccc(NC(=O)c2ccc(COCC(F)(F)C(F)F)cc2)cc1OC	0.5	-0.3	-1.2	19.7	1.4	-2.9
c1ccc(Nc2nc(-c3cccs3)cs2)nc1	10.3	4.3	-0.1	1.1	2.8	2.4
Clc1ccc(-c2cc3nc(NCc4cccc(Cl)c4)ccn3n2)cc1	.	2.2	-1.4	.	.	2.5
O=C(O)c1ccn(Cn2cnc3ccccc32)n1	-75.3*	0.3	0.5	39.9	0.2	1.4
C=CCOc1ccccc1CN(C(=O)CCl)c1ccc2c(c1)OCO2	-93.1*	-9.0	-2.4	34.4	7.8	-8.3
O=C(N/N=C1/CCc2ccccc21)C1CC1	-4.8	0.4	-2.4	8.2	-2.0	3.0
COCc1cccc(-c2csc(C(O)c3ccccc3)n2)c1 (stereo unspecified)	.	3.0	0.1	.	.	-2.1
CCNC(=S)NNC(=O)c1csc2c1CCC(C)C2 (stereo unspecified)	-4.4	0.0	0.1	4.7	-3.2	-2.0
CC(C)c1ccc2oc(=O)cc(CN3CCCCC3)c2c1	-54.3*	1.3	-1.6	-13.7	0.5	-0.6
CC(=O)Nc1cccc(C(C)C2=CCCCC2)c1 (stereo unspecified)	.	.	.	.	.	7.8*
CCOC(=O)C1(CC2CCCCO2)CCN(Cc2nc3ccccc3[nH]2)CC1 (stereo unspecified)	-97.2*	-0.5	-0.1	18.0	1.5	-0.1
CCOC(=O)c1cc2c(=O)c3ccccc3oc2nc1C	15.2	2.0	-2.7	-8.0	3.6	7.3
O=C(NC(=S)NC1C2CC3CC(C2)CC1C3)c1ccccc1 (stereo unspecified)	-57.7*	2.7	0.8	19.3	3.3	-0.6
O=[N+]([O-])c1cc(-c2ccc(C(=S)N3CCOCC3)o2)ccc1Cl	0.2	4.0	-0.6	32.7	5.4	-1.9
O=C(CCl)N=c1sccn1Cc1ccc(Cl)cc1Cl	-97.5*	-10.7	-1.7	21.7	0.1	-4.8
CC(=O)Nc1ccc(CN(C)c2c(C)nc3ccc(C(=O)N4CCN(C(=O)c5ccco5)CC4)cn23)cc1	.	-0.4	-1.0	.	.	1.1
CCCCOCCCNC(=O)C[C@@H]1C(=O)N(Cc2ccc(OC)cc2)/C2=C/CCCCC[C@@]21C(=O)OCC	.	.	.	.	.	-3.5
COc1ccc(OC)c(S(=O)(=O)CC(=O)c2cc3ccccc3oc2=O)c1	.	.	-1.0	.	.	-5.7
Cc1ccc(C)c(NC(=O)COc2coc(CN3CCc4ccccc4C3)cc2=O)c1	-51.1*	-2.1	-1.4	13.4	.	-4.1
C(#Cc1ccccc1)CN1CCN(c2ccccn2)CC1	-71.6*	1.4	-1.4	.	2.3	-3.2
SMILES	HSF1 inhib	GAA850 FXN act	PG9 binder	AI-2 QS mod	HSP90 inh	SMARCA2 act
O=C(CO/N=C/c1ccc(Cl)cc1Cl)NNC(=O)c1cccc(Cl)c1	6.7	1.7	0.1	19.7	0.6	-2.8
O=C1[C@H]2[C@@H](c3ccc(F)cc3)N3C(=O)N(c4ccccc4)C(=O)[C@@]3(Cc3ccc(Cl)cc3)[C@H]2C(=O)N1C1CCCCC1	-11.6	10.7*	-2.8	8.9	6.8	1.2
Cc1cccc(NC(=O)CSc2nnc(-c3ccco3)o2)c1C	9.7	-1.2	-3.1	52.8	1.3	0.8
C=CCNC(=O)c1cnc2n(c1=O)CCS2	-0.4	-0.6	2.7	6.2	-6.0	7.9*
Cc1ccccc1N1CCN(S(=O)(=O)c2ccc3c(c2)n(C)c(=O)c(=O)n3C)CC1	.	.	.	.	.	1.8
CC(=O)NC1C(=O)N=C(SCC(=O)NC(C)c2ccccc2)NC1=O (stereo unspecified)	-6.5	-0.7	1.0	21.3	1.2	-0.8
COc1cccc(N2CCN(c3ncnc4c3[nH]c3ccc(F)cc34)CC2C)c1 (stereo unspecified)	-83.7*	-16.8	1.1	28.5	-2.5	-9.8
C=CCn1c2ccccc2c2nnc(SCCN3CCCCC3)nc21	-7.2	2.4	-1.7	44.9	-0.6	1.2
O=C(CC1CCCCC1)NCc1ccccn1	-90.4*	1.6	0.4	16.3	-0.8	0.7
Clc1ccc(-c2ccc(-c3nn4c(-c5ccco5)nnc4s3)o2)cc1	9.6	1.1	-0.4	19.5	0.5	-2.0
O=C(NC1CCCCC1)c1csnn1	-1.5	1.7	1.6	.	.	-7.1
O=C(N/N=C/c1ccc([N+](=O)[O-])o1)c1ccc2c(c1)OCO2	0.2	-4.3	-4.5	-101.2*	0.1	-7.9
C=CCN1C(=O)[C@H](CC(=O)NCCc2ccccc2OC)[C@@]2(C(=O)OCC)CCCC=C12	.	.	.	.	.	-1.5
CC1(C)Cc2nc3[nH]c(=S)n(-c4ccccc4)c(=O)c3cc2CO1	-61.6*	1.1	0.5	-9.3	1.3	-2.6
CCOC(=O)Cn1c(CN2CCN(c3cccc(Cl)c3)CC2)nc2c1c(=O)[nH]c(=O)n2C	-55.1*	-0.8	-1.0	27.6	0.3	-2.2
Cc1ccc(S(=O)(=O)N(C)c2c(C)ccc(S(=O)(=O)N3CCN(C)CC3)c2C)cc1	-60.5*	2.6	-1.4	-9.2	-3.0	-2.7
COc1ccc(-c2cn3cc(Br)cnc3n2)cc1	9.2	4.5	0.0	26.3	-3.0	7.9*
CCOc1cccc(-c2nn3c(-c4cccc(C)c4)nnc3s2)c1	.	.	.	.	.	-5.2
CCOc1ccc(CCNC(=O)c2cc([N+](=O)[O-])ccc2N2CCOCC2)cc1OCC	-5.8	-5.5	-1.2	1.6	1.3	7.9*
CCOc1ccc(CNC(=O)CCS(=O)(=O)c2ccc3c(c2)oc(=O)n3C)cc1	-76.2*	1.7	-1.7	16.5	-7.4	-0.4
O=C1NCCN1CCN1CCC(c2cn(-c3ccc(F)cc3)c3ccc(Cl)cc23)CC1	.	.	.	.	.	-5.4
Cn1ccnc1C(=O)c1cc(SCC(=O)NC2CC2)nc2ccccc12	0.0	-0.7	0.7	7.6	1.7	-2.9
Clc1ccccc1Nc1nnc(-c2ccncc2)s1	-2.2	1.5	-0.6	22.1	21.9*	0.9
CCOc1ccc(NC(=O)CCCNC(=O)Cn2cnc3sc(C)c(C)c3c2=O)cc1	-64.1*	2.8	-1.4	32.6	-3.7	-1.4
CCCCOCC1CN(CCCC)S(=O)(=O)c2c(cccc2N2CCCCC2)O1 (stereo unspecified)	.	.	-0.6	.	.	-3.1
